According to PubChem BioAssay (NCI):
The panel holds about 83,000 compounds, 20% with a hit somewhere; the sample as a whole holds those more often.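 96-well plates, one dose, 48 hours. Percent growth reported; active if below 10.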 Values without a mark were called inactive. The source made the active and inactive calls.

What was measured:
Assay in all cases: NCI-60 one-dose screen, 48 h (100 = growth as untreated, 0 = no growth, -100 = all killed)
Conditions in all cases: 10 µM unless noted
[1] = tested on: SK-MEL-2 melanoma
[2] = tested on: EKVX NSCLC
[3] = tested on: SN12C renal
[4] = tested on: UO-31 renal
[5] = tested on: TK-10 renal
[6] = tested on: ACHN renal
[7] = tested on: CAKI-1 renal
[8] = tested on: A498 renal
[9] = tested on: CCRF-CEM leukemia
[10] = tested on: MOLT-4 leukemia

Compound	growth [1]	growth [2]	growth [3]	growth [4]	growth [5]	growth [6]	growth [7]	growth [8]	growth [9]	growth [10]
C=C(CN1CC=CCC1)[C@@H]1CC[C@]2(C(=O)OC)CC[C@]3(C)[C@H](CC[C@@H]4[C@@]5(C)CC[C@H](OC(C)=O)C(C)(C)[C@@H]5CC[C@]43C)[C@@H]12	103%	109%	92.8%	86.4%	121%	102%	81.2%	113%	82.7%	82.1%
O=C1Nc2ccccc2/C1=C/c1c[nH]c2ccccc12	99.8%	15.7%	64.5%	29.3%	110%	66.7%	42.8%	91.6%	58.9%	65.6%
Oc1[nH]c2ccccc2c1/C=c1/ccc2c(c1)N=C(c1ccc(C(F)(F)F)cc1)N=2	27.9%	51.1%	63.7%	73.1%	75.5%	58.7%	32.8%	35%	8.28% (active)	35.5%
OC(c1cc(-c2ccc(C(F)(F)F)cc2)nc(-c2ccc(C(F)(F)F)cc2)c1)C1CCCCN1 (stereo not given)	-66.6% (active)	-65.4% (active)	-78.5% (active)	-83.6% (active)	-90.6% (active)	-73.4% (active)	-81.6% (active)	-80.5% (active)	-56.2% (active)	-57.5% (active)
Cc1ccc(-c2cnc3sc4ccc(Cl)cc4n23)cc1	103%	67.1%	93%	64.9%	158%	92.2%	84.2%	88.2%	106%	96.7%
CCN1CCN(Cc2ccc(NC(=O)c3nc4ccc5[nH]ncc5c4c4c3CCCC4)cc2C(F)(F)F)CC1	92%	74.3%	-75.6% (active)	-91.8% (active)	-33.7% (active)	-97.1% (active)	-11.7% (active)	93.2%	3.68% (active)	-28.9% (active)
COc1cc(C2Nc3ccccc3S2)cc(CN2CCOCC2)c1O (stereo not given)	64.4%	102%	91.9%	45.6%	84.7%	88.3%	74%	73.3%	80.1%	25.3%
CCCc1cc2c(cc1CN(Cc1cc3c(cc1CCC)OCO3)C(=N)OCC)OCO2	81.3%	75%	80%	67.3%	72.9%	90.4%	83.5%	97.6%	80.4%	93.5%
Cc1c(O)c(=O)n(-c2ccccc2)n1C	112%	120%	98.2%	79.6%	112%	96.5%	107%	120%	118%	84.2%
Cc1ccc(NC(=O)Cn2nncc2CN2C(=O)CSC2=O)cc1C	102%	91.3%	105%	91.6%	98.8%	100%	96.8%	93.3%	106%	103%
O=C(Nc1ccc(Br)cc1)Nc1ccccc1Cl	92%	70.9%	84.7%	58.9%	125%	84.4%	55.2%	86.9%	94.8%	63.9%
COc1ccc2nc(NC(=O)/C(=C/c3cc(OC)c(OC)c(OC)c3)c3ccc(OC)c(OC)c3)sc2c1	95.6%	77.8%	99.9%	67.4%	98.5%	94.9%	75.9%	95.7%	98.6%	83.7%
COc1cc2c(cc1I)-c1c(cc(OC)c(OC)c1OC)CC[C@@H]2NC(C)=O	18.7%	44.6%	26.2%	29.5%	59%	33.2%	8.95% (active)	-30.6% (active)	22.4%	24.3%
COc1cc(/C=C2\C(=O)Nc3ccc(N(C)C)cc32)cc(OC)c1OC	61.2%	34.4%	25.2%	35.2%	42.3%	41.6%	22.2%	-18.2% (active)	21.9%	36.2%
CNCc1cccc2c1OCCOCCOCCC(C)S(=O)(=O)c1ccc(cc1)-c1cnc(N)c(n1)C(=O)N2 (stereo not given)	75.2%	52.3%	45.9%	44.4%	66.8%	18.9%	18.6%	6.01% (active)	2.12% (active)	16.4%
CCN(CC)Cc1cc(Nc2ccnc3cc(Cl)ccc23)cc(-c2ccc(Cl)cc2)c1O	80.1%	2.25% (active)	23.6%	-21.4% (active)	5.81% (active)	57.1%	54.8%	48.9%	45%	24%
Cn1nc(C(F)(F)F)cc1-c1cc(Cl)c(OCc2ccc(Cl)cc2)c(-c2ccc(Cl)c(C(F)(F)F)c2)c1O	-33.8% (active)	4.62% (active)	5.76% (active)	0.656% (active)	2.92% (active)	-11.4% (active)	-19.2% (active)	-41.9% (active)	9.85% (active)	-14.2% (active)
O=C(CSc1ccc(Cl)cc1)Nc1ccc(-c2nc3ccccc3s2)c(Cl)c1	92.9%	59.6%	46.5%	38.2%	85.4%	54.1%	53.5%	32.1%	41.6%	68.3%
CCOC(C)(c1ccc(Cl)cc1)C1CCNCC1 (stereo not given)	106%	72.9%	100%	80.6%	96.1%	98.4%	100%	86.1%	109%	81.7%
COc1cc(NC(C)CCCN)c2ncccc2c1Oc1ccc(Cl)cc1 (stereo not given)	102%	77.1%	77.3%	41.5%	101%	82.6%	68.7%	71.1%	77%	52.9%
